Laboratory results from paper PMC11062922 (Nature Chemical Biology, 2023).
Like-named read-outs stand apart in the source and are kept apart here.

Legend:
Design in all cases: species or system human, MV4-11 + K-562 + COLO205 + SK-N-BE2 + OVCAR-8
PRKCD = conditions: read-out: apparent Kd, compound concentrations: 100 nM and 1000 nM (sheet 'Samples'), n = 1
CAMKK2 = conditions: read-out: apparent Kd, compound concentrations: 100 nM and 1000 nM (sheet 'Samples'), n = 1
JAK1 = conditions: read-out: apparent Kd, n = 1
LATS1 = conditions: read-out: apparent Kd, compound concentrations: 100 nM and 1000 nM (sheet 'Samples'), n = 1
MARK2 = conditions: read-out: apparent Kd, compound concentrations: 100 nM and 1000 nM (sheet 'Samples'), n = 1
MARK3 = conditions: read-out: apparent Kd, compound concentrations: 100 nM and 1000 nM (sheet 'Samples'), n = 1
PKN1 = conditions: read-out: apparent Kd, n = 1
PRKACB = conditions: read-out: apparent Kd, n = 1
RPS6KA3 = conditions: read-out: apparent Kd, compound concentrations: 100 nM and 1000 nM (sheet 'Samples'), n = 1
TBK1 = conditions: read-out: apparent Kd, compound concentrations: 100 nM and 1000 nM (sheet 'Samples'), n = 1
MTHFD1 = conditions: read-out: apparent Kd, n = 1
DYNC1LI1 = conditions: read-out: apparent Kd, compound concentrations: 100 nM and 1000 nM (sheet 'Samples'), n = 1
MDN1 = conditions: read-out: apparent Kd, n = 1
BMPR2 = conditions: read-out: apparent Kd, compound concentrations: 100 nM and 1000 nM (sheet 'Samples'), n = 1
IRAK4 = conditions: read-out: apparent Kd, compound concentrations: 100 nM and 1000 nM (sheet 'Samples'), n = 1
RAB14 = conditions: read-out: apparent Kd, n = 1
MAP3K6 = conditions: read-out: apparent Kd, compound concentrations: 100 nM and 1000 nM (sheet 'Samples'), n = 1
IRAK1 = conditions: read-out: apparent Kd, n = 1
SLC25A6;SLC25A4 = conditions: read-out: apparent Kd, n = 1
CDK10 = conditions: read-out: apparent Kd, n = 1
[1] = compound concentrations:100 nM and 1000 nM (sheet 'Samples')

SMILES: Cn1cc(C2=C(c3cn(CCCO)c4ccccc34)C(=O)NC2=O)c2ccccc21 [RO0317377-000]
- potency estimated from few doses (PRKCD; CATDS: 9.7795114941797295E-2): 2020 nM

SMILES: O=C1N=C(NCc2cccs2)SC1Cc1ccc2ncccc2c1 (stereo not shown) [RO4629078-000]
- potency estimated from few doses (CAMKK2; CATDS: 1.0556199661625101E-2): 586 nM
- potency estimated from few doses (JAK1; compound concentrations: 100 nM and 1000 nM (sheet 'Samples'), CATDS: 8.4918440228529003E-3): 1060 nM
- potency estimated from few doses (LATS1; CATDS: 8.7867541844469099E-3): 953 nM
- potency estimated from few doses (MARK2; CATDS: 7.7790140637755802E-3): 1430 nM
- potency estimated from few doses (MARK3; CATDS: 8.2190831573709308E-3): 1180 nM
- potency estimated from few doses (PKN1; compound concentrations: 100 nM and 1000 nM (sheet 'Samples'), CATDS: 8.6120949637054304E-3): 1010 nM
- potency estimated from few doses (PRKACB; compound concentrations: 100 nM and 1000 nM (sheet 'Samples'), CATDS: 8.4250069561530305E-3): 1080 nM
- potency estimated from few doses (PRKCD; CATDS: 8.2287657459755997E-3): 1170 nM
- potency estimated from few doses (RPS6KA3; CATDS: 8.4062550540876194E-3): 1090 nM
- potency estimated from few doses (TBK1; CATDS: 7.6855251717376097E-3): 1490 nM

SMILES: CN1C(=O)c2ccccc2N(C)c2nc(Nc3cnn(C4CCNCC4)c3)ncc21 [XMD-17-51]
- potency estimated from few doses (MARK2; CATDS: 1.3481113896194E-2): 2050 nM
- potency estimated from few doses (MARK3; CATDS: 1.4488422936038499E-2): 1430 nM

SMILES: O=C1N=C(NCCc2ccccn2)S/C1=C\c1ccc2ncccc2c1 [RO4508346-000]
- potency estimated from few doses (MTHFD1; compound concentrations: 100 nM and 1000 nM (sheet 'Samples'), CATDS: 6.5916651027534801E-2): 1980 nM

SMILES: COc1cc(Nc2nccc(N3CCC(NC(=O)C4COc5ccccc5O4)C3)n2)cc(OC)c1OC (stereo not shown) [GSK1379761A]
- potency estimated from few doses (DYNC1LI1; CATDS: 0.20239822738500499): 2020 nM

SMILES: CCn1cc(-c2ccnc3[nH]c(-c4cccc(CN(C)C)c4)cc23)c(-c2ccc(NC(=O)N(C)C)cc2)n1 [GSK1070916]
- potency estimated from few doses (MDN1; [1]): 2000 nM

SMILES: COc1cc(Nc2ccnc3cc(-c4ccncc4)ccc23)cc(OC)c1OC.Cl [GW494610A]
- potency estimated from few doses (BMPR2; CATDS: 2.09550401545208E-2): 2200 nM

SMILES: Cl.O=C1N=C(NCc2ccccn2)S/C1=C\c1ccc2ncccc2c1 [RO4874953-001]
- potency estimated from few doses (IRAK4; CATDS: 7.1454413714057002E-2): 1930 nM

SMILES: COc1ccc(Nc2nccc(N3CCC(NC(=O)Nc4ccc5c(c4)OCO5)C3)n2)cc1 (stereo not shown) [GSK1379745A]
- potency estimated from few doses (MDN1; compound concentrations: 100 nM and 1000 nM (sheet 'Samples'), CATDS: 4.1972847016179399E-2): 1360 nM
- potency estimated from few doses (RAB14; compound concentrations: 100 nM and 1000 nM (sheet 'Samples'), CATDS: 3.8007636055388601E-2): 1680 nM

SMILES: COc1cccc(-n2ncc3c(N/N=C/c4ccc(C(=O)NCCN(C)C)cc4)ncnc32)c1.Cl [GW784307A]
- potency estimated from few doses (CAMKK2; CATDS: 2.5303732707076199E-2): 2120 nM

SMILES: CNC1=NC(=O)/C(=C/c2ccc3ncccc3c2)S1 [RO4595949-000]
- potency estimated from few doses (MAP3K6; CATDS: 5.3158736559022798E-2): 1510 nM

SMILES: CNC(=O)c1ccccc1Nc1nc(Nc2cccc(CS(C)(=O)=O)c2)ncc1C.O=CO [GSK1520489A]
- potency estimated from few doses (BMPR2; CATDS: 1.16298732818768E-2): 672 nM
- potency estimated from few doses (IRAK1; compound concentrations: 100 nM and 1000 nM (sheet 'Samples'), CATDS: 1.0270392688251299E-2): 1150 nM
- potency estimated from few doses (IRAK4; CATDS: 9.4049632429945695E-3): 1870 nM
- potency estimated from few doses (LATS1; CATDS: 9.9587793654228995E-3): 1340 nM
- potency estimated from few doses (RPS6KA3; CATDS: 1.12432401151655E-2): 768 nM
- potency estimated from few doses (TBK1; CATDS: 1.25946113140399E-2): 504 nM

SMILES: O=S(=O)(c1ccc(-c2ccnc3[nH]ccc23)cc1)N1CCCC1 [GSK846226A]
- potency estimated from few doses (SLC25A6;SLC25A4; [1]): 2020 nM

SMILES: CN1CCN(Cc2ccc(NC(=O)Nc3ccc(N(C)c4ccnc(Nc5ccc(CS(C)(=O)=O)cc5)n4)cc3)cc2)CC1.Cl [GW827654A]
- potency estimated from few doses (CDK10; compound concentrations: 100 nM and 1000 nM (sheet 'Samples'), CATDS: 3.5844771224848297E-2): 1570 nM

SMILES: Nc1nc(N)c2nc(-c3ccccc3)[nH]c2n1 [SKF-12778]
- potency estimated from few doses (JAK1; [1]): 953 nM
- potency estimated from few doses (PRKACB; [1]): 1790 nM
- potency estimated from few doses (RAB14; [1]): 1300 nM

SMILES: N#Cc1cccc(Nc2nccc(-c3cnn4ncccc34)n2)c1 [GW778894X]
- potency estimated from few doses (CDK10; [1]): 405 nM
- potency estimated from few doses (IRAK1; [1]): 896 nM

SMILES: O=S(=O)(CCOCc1ccc(-c2ccc3ncnc(Nc4ccc(OCc5cccc(F)c5)c(Cl)c4)c3c2)o1)c1ccccc1 [GW615311X]
- potency estimated from few doses (MAP3K6; CATDS: 2.8394321566467099E-2): 1310 nM

SMILES: COc1cccc(C2=C(c3cn(C)c4c(C)cccc34)C(=O)NC2=O)c1 [RO3301012-000]
- potency estimated from few doses (SLC25A6;SLC25A4; compound concentrations: 100 nM and 1000 nM (sheet 'Samples'), CATDS: 9.9606855520270293E-2): 1850 nM

SMILES: COc1cc(F)c(F)c(F)c1C(=O)c1cnc(NC2CCN(S(C)(=O)=O)CC2)nc1N [RO4600703-000]
- potency estimated from few doses (MTHFD1; [1]): 1300 nM

SMILES: COc1ccc(C2=NC(c3ccc(Cl)cc3F)C(C(=O)Nc3ccc4[nH]ncc4c3)=C(C)N2)cn1.O=C(O)C(F)(F)F (stereo not shown) [GSK534913A]
- potency estimated from few doses (PKN1; [1]): 2050 nM

SMILES: Fc1cccc(COc2ccc(Nc3ncncc3C#Cc3ccccc3)cc2Cl)c1 [GW651576X]
- potency estimated from few doses (DYNC1LI1; CATDS: 4.5527640720115801E-2): 2220 nM
